Data on 38 compounds can be found in the supplement of paper PMC5641865, “A screen for kinase inhibitors identifies antimicrobial imidazopyridine aminofurazans as specific inhibitors of the Listeria monocytogenes PASTA kinase PrkA” (The Journal of Biological Chemistry, 2017).

Molecules are shown by their SMILES. ± gives the standard deviation of the averaged measurements.
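Further: End-point A600 read in BHI broth at 37 °C with 2% DMSO, inhibition computed as (1 − OD with compound plus ceftriaxone ÷ OD with ceftriaxone only) × 100.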

The assay deals with Listeria monocytogenes 10403S. As to the kind of experiment: growth inhibition relative to ceftriaxone-alone control; higher = stronger potentiation of ceftriaxone growth inhibition. The settings on record: 10 µM; ceftriaxone 1 ug/ml; 12 h.
Take `CC1=C(C(=O)Nc2ccc3[nH]ncc3c2)C(c2ccc(F)cc2)N=C(c2ccc(C(F)(F)F)nc2)N1` (stereo not drawn): the growth inhibition worked out at 4.07 ± 7.3%.
To `COc1cccc(-c2cc(=O)c3ccccc3o2)c1N` belongs 6.7074 ± 0.0026%.
To `CN(C)c1ccc(-c2nc3ncc(Cl)c(N4CCN(CC(=O)Nc5nccs5)CC4)c3[nH]2)cc1` belongs 15.3 ± 0.56%.
On to `CC(C)(C)c1cc(/C=C(\C#N)C(N)=S)cc(C(C)(C)C)c1O` [Tyrphostin AG 879 (AG 879)], for which the growth inhibition amounted to 72.8 ± 30%.
`COc1ccc(COc2cc3oc(=O)c4cc(C(C)O)ccc4c3cc2OC)cc1` (stereo not drawn) [Palomid 529]: the growth inhibition was found to be 18 ± 10%.
To `COc1cc(C=NNc2ncnc3c2cnn3-c2ccccc2)ccc1O` belongs 3.9 ± 5.4%; to `Nc1nccc(Oc2ccc(NC(=O)c3c[nH]cc(-c4ccc(F)cc4)c3=O)cc2F)c1Cl`, 1.11 ± 36%; to `Nc1ccc(C#Cc2cncnc2Nc2ccc(OCc3cccc(F)c3)c(Cl)c2)cc1`, -6.22 ± 2.5%.
Take `COc1ccc(Nc2ncc(-c3ccccc3)o2)cc1OC`: the growth inhibition was determined as 10.7 ± 3.4%.
Turning to `COc1ccc2cc(-c3c(-c4ccncc4)nc(-c4ccc([S+](C)[O-])cc4C)n3C)ccc2c1` (stereo not drawn), the growth inhibition is 17.6 ± 9%.
To `CC(=O)Nc1nc(C)c(-c2ccc(Cl)c(S(=O)(=O)NCCO)c2)s1` belongs 29.5 ± 2%; to `NC(=O)c1sc(-n2cnc3ccc(C(F)(F)F)cc32)cc1OCc1ccccc1Br`, -2.79 ± 1.9%.
Under `COc1cc2c(N3CCN(C(=O)Nc4ccc(OC(C)C)cc4)CC3)ncnc2cc1OCCCN1CCCCC1` [Tandutinib (MLN518)] stands 32.3 ± 18%; under `CN1CCN(C2CCN(C(=O)Nc3cc(Oc4ccc(NC(=O)C5(C(=O)Nc6ccc(F)cc6)CC5)c(F)c4)ccn3)CC2)CC1` [Golvatinib (E7050)], 48.7 ± 37%.
To `NC(=O)Nc1sc(-c2ccc(F)cc2)cc1C(N)=O` belongs 40.9 ± 15%; to `CCn1c(-c2nonc2N)nc2c(C#CC(C)(C)O)nc(OC[C@H](N)c3ccccc3)cc21`, 66.2 ± 2.7%.
With `CCS(=O)(=O)N1CC(CC#N)(n2cc(-c3ncnc4[nH]ccc34)cn2)C1`, the growth inhibition was determined as 20.4 ± 0.71%.
To `O=c1cc(N2CCOCC2)oc2c(-c3cccc4c3sc3ccccc34)cccc12` belongs 26.2 ± 7%; to `O=C(Nc1cc(C(F)(F)F)cc(C(F)(F)F)c1)c1cc(Cl)ccc1O`, 97.6 ± 0.39%.
For `CN1CCN(c2cccc(Nc3nc4c(-c5ccc(S(C)(=O)=O)cc5)cccn4n3)c2)CC1`, the growth inhibition is 69 ± 27%.
As for `O=C(Nc1cccc(Nc2ncc(Br)c(NCCc3cnc[nH]3)n2)c1)N1CCCC1`, the growth inhibition stood at 9.34 ± 13%.
Under `OCCn1cc(-c2ccc3c(c2)CC/C3=N\O)c(-c2ccncc2)n1` stands 83 ± 8.8%; under `CC(C)n1nc(-c2cc3cc(O)ccc3[nH]2)c2c(N)ncnc21`, 16.2 ± 10%; under `CNC(=O)c1ncccc1Nc1nc(Nc2cc3c(cc2OC)CCCN3C(=O)CN(C)C)nc2[nH]ccc12`, -2.03 ± 1.3%.
To `O=C(NCc1ccccc1)c1csc(Nc2ccncn2)n1` [Thiazovivin] belongs 5.95 ± 11%; to `CCOc1ccn(-c2ccc(F)cc2)c(=O)c1C(=O)Nc1ccc(Oc2ccnc(N)c2Cl)c(F)c1`, 23.6 ± 24%.
Under `Fc1cc(-c2cccc3ncc(-c4cnn(C5CCNCC5)c4)nc23)cc(F)c1CN1CCOCC1` stands 82.1 ± 22%.
Turning to `COc1ccc(-c2nn3ncccc3c2-c2ccnc(Nc3ccc(F)c(F)c3)n2)cc1`, the growth inhibition was -0.06 ± 1.5%.
In the case of `Nc1ncc(-c2cccc(S(N)(=O)=O)c2)c2scc(-c3ccc(F)c(Cl)c3)c12`, the growth inhibition was -7.14 ± 12%.
For `N#Cc1c(NC(=O)c2ccccc2F)sc2c1CCCC2`, the growth inhibition is -3.06 ± 2.3%.
Under `Cc1ccc([N+](=O)[O-])cc1S(=O)(=O)N(C)/N=C/c1cnc2ccc(Br)cn12` stands 2.5 ± 4.3%; under `CS(=O)(=O)CCNCc1ccc(-c2ccc3ncnc(Nc4ccc(OCc5cccc(C(F)(F)F)c5)cc4)c3c2)o1`, -9.85 ± 16%.
With `O=S(=O)(CCNCc1ccc(-c2ccc3ncnc(Nc4ccc(OCc5cccc(F)c5)c(Cl)c4)c3c2)o1)c1ccccc1`, the growth inhibition was -0.141 ± 13%.
Take `Cc1cnc(Nc2ccc(N3CCN(C)CC3)cc2)nc1Nc1cccc(S(=O)(=O)NC(C)(C)C)c1`: the growth inhibition amounted to 42.3 ± 24%.
Consider `Nc1ncnc2c1c(-c1cnc3[nH]ccc3c1)nn2C1CCCC1`, for which the growth inhibition amounted to 42.9 ± 23%.
Consider `Cc1cc(Cl)cc2c1NC(=O)C2=NNc1ccc(S(N)(=O)=O)cc1`, for which the growth inhibition is -9.29 ± 7.3%.
Under `COc1cc(N2CCN(C(C)C)CC2)ccc1Nc1nc(Nc2cccc3ncccc23)c2cc[nH]c2n1` stands -2.19 ± 2.3%.
To `FC(F)(F)c1cccc(-c2nn3ncccc3c2-c2ccnc(Nc3ccc4c(c3)OCCO4)n2)c1` belongs -5.79 ± 1.8%.
